PubChem BioAssay (NCI)
This is part of a sample that, as a whole, favours compounds with a hit. Of some 79,000 tested, about 15% had one in any assay. Rule as the data show it: active = growth inhibition above about 70%; inactive = the rest.

Tests used:
[1] = NCI Yeast Anticancer Drug Screen. Data for the rad50 strain (AID 155);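 also: 0% = growth of vehicle-only cultures of the same strain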; details: S. cerevisiae rad50 strain growth inhibition; at 50.0 µM; hits give high values
In short: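 Yeast carrying a defined DNA repair defect were exposed to test compounds, and growth was compared with vehicle-treated controls to give percent inhibition.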

[2] = NCI Yeast Anticancer Drug Screen. Data for the mec2-1 strain (AID 157); details: S. cerevisiae mec2-1 strain, at 50.0 µM, hits give high values
In short: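 Mutant yeast (mec2-1) grown with compound; growth inhibition relative to vehicle control reported.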

[3] = NCI Yeast Anticancer Drug Screen. Data for the sgs1 mgt1 strain (AID 161);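 also: 0% = growth of cultures given vehicle only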; details: S. cerevisiae sgs1 mgt1 strain, at 50.0 µM, hits give high values
In short: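 Compounds are added to genetically altered yeast, and growth is compared with cultures given vehicle alone to give percent inhibition.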

[4] = NCI Yeast Anticancer Drug Screen. Data for the cln2 rad14 strain (AID 165);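 also: 0% = growth equal to vehicle treated cultures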; details: S. cerevisiae cln2 rad14 strain, at 50.0 µM, hits give high values
In short: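 Readout is yeast growth inhibition versus vehicle-treated controls, using a strain with cln2 and rad14 alterations exposed to compound.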

[5] = NCI Yeast Anticancer Drug Screen. Data for the bub3 strain (AID 167); details: S. cerevisiae bub3 mutant strain, at 50.0 µM, hits give high values
In short: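 Compounds were applied to a genetically altered yeast strain carrying a cell-cycle control defect. Growth inhibition was scored against vehicle-treated controls.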

[6] = NCI Yeast Anticancer Drug Screen. Data for the mlh1 rad18 strain (AID 175); details: S. cerevisiae mlh1 rad18 strain growth inhibition; at 50.0 µM; hits give high values
In short: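 Genetically defined yeast (DNA repair-deficient) exposed to compounds; growth inhibition determined relative to vehicle.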

Measured: growth inhibition

N#CC(N)(C(=O)C(=O)NCCCNC(=O)C(=O)C(N)(C#N)c1ccc(Cl)cc1)c1ccc(Cl)cc1 (centres undefined)
inactive: [1] -37% | [2] -1.45% | [3] -32.4% | [4] -18.6% | [5] -35.1% | [6] -28.7%

CC1(C)OC2C(COCc3ccccc3)=CC(n3ccc(=O)[nH]c3=O)C2O1 (centres undefined)
inactive: [1] -8.3% | [2] -16.8% | [3] 1.7% | [4] -0.7% | [5] 10.1% | [6] 14.3%

COc1cc2c(cc1OC)C1CCN3C(=O)CCC3[N+]1(C)CC2 (centres undefined)
inactive: [1] 46.6% | [2] -1.05% | [3] 28.9% | [4] -4.3% | [5] 3.2% | [6] 8.7%

O=C(Cn1c2c(c3ccccc31)CCCC2)N1CCCC1
inactive: [1] -11.8% | [2] -39.9% | [3] 0.05% | [4] 2.75% | [5] 7.05% | [6] -23.7%

CCOC(=O)c1cc(NC(C)=O)cn1C
inactive: [1] 4.4% | [2] 8.8% | [3] -1.15% | [4] -11% | [5] 6.45% | [6] 16.4%

CN(C)c1ncnc2c1ccn2CC(O)CO (centres undefined)
inactive: [1] -2.7% | [2] -11.1% | [3] -8.55% | [4] -54.5% | [5] 3.1% | [6] -2.85%

O=P1(O)Oc2ccc3ccccc3c2-c2c(ccc3ccccc23)O1
inactive: [1] -0.4% | [2] 30.3% | [3] -6.1% | [4] -16.9% | [5] 19.4% | [6] 15.7%

C[N+](C)(C)CCCc1ccc2oc3ccccc3c2c1
inactive: [1] 21.8% | [2] 8.65% | [3] 7.35% | [4] 6.15% | [5] 0.7% | [6] 7.95%

N#Cc1ccc(Cl)cc1C#N
inactive: [1] 13.4% | [2] -4.65% | [3] -2.2% | [4] 7.65% | [5] 14.1% | [6] -14.3%

CCOC(=O)Cc1nc2ncncc2[nH]c1=O
inactive: [1] 3.25% | [2] 12.2% | [3] -1.8% | [4] 15.3% | [5] 2.35% | [6] -7.85%

CN(C)CCCNc1nc2cc(Cl)ccc2o1
inactive: [1] -7.1% | [2] -9.85% | [3] -5.7% | [4] -38.6% | [5] 6.7% | [6] -2.4%

O=C(Sc1ccccn1)c1ccccc1
inactive: [1] 4.15% | [2] -14.3% | [3] -18.4% | [4] -8.05% | [5] -21.6% | [6] -37.1%

COC1(OC)CC2OC1C1N=NN(C(=O)OC(C)(C)C)C21 (centres undefined)
inactive: [1] 28.1% | [2] 13.3% | [3] 6.8% | [4] 21.6% | [5] 16.8% | [6] 31.4%

CCC(=O)C(CC)Cc1ccc(OC)c(OC)c1 (centres undefined)
inactive: [1] 1.4% | [2] -15.9% | [3] -11.8% | [4] -5.55% | [5] 6.55% | [6] 2.25%

NCCCNCCCCNC(=O)C(O)NC(=O)CCCCCCN=C(N)N (centres undefined)
inactive: [1] -2.7% | [2] -11.2% | [3] -2.05% | [4] 11.4% | [5] 3.4% | [6] -1.6%

CCN(CC)CCn1c2c3ccccc3ccc2c2oc(=O)c3ccccc3c21
inactive: [1] -13.8% | [2] 6.6% | [3] -14.1% | [4] 19.4% | [5] -7.5% | [6] 7.8%

CCOC(=O)C1SCSCC1=O (centres undefined)
inactive: [1] -1.1% | [2] -1.7% | [3] -5.55% | [4] -30.2% | [5] -20.6% | [6] 6%

CN1C(=O)/C(=N/N(c2ccccc2)c2ccccc2)c2ccccc21
inactive: [1] -5.4% | [2] 26.6% | [3] -3.85% | [4] -3.55% | [5] 21.2% | [6] 5.5%

CCOCCOC(=O)c1ccc(C(C)C)cc1
inactive: [1] 4.9% | [2] 1.75% | [3] 7.8% | [4] -12.8% | [5] 5.25% | [6] 3.5%
